A short description of assay [1]: NCI Yeast Anticancer Drug Screen. Data for the rad50 strain (AID 155).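 Also: 0% = growth of vehicle-only cultures of the same strain.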 The note with it: S. cerevisiae rad50 strain growth inhibition, hits give high values. Put shortly:
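Vehicle-treated cultures provide the reference for the growth inhibition reported for compound-exposed, repair-deficient yeast.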

Assay [2] is described as follows: NCI Yeast Anticancer Drug Screen. Data for the mec2-1 strain (AID 157). As to conditions: S. cerevisiae mec2-1 strain, hits give high values. Put shortly: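 Vehicle-treated cultures served as reference for growth inhibition of compound-exposed mec2-1 yeast.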
Assay [3] can be described thus: NCI Yeast Anticancer Drug Screen. Data for the sgs1 mgt1 strain (AID 161).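 Also: 0% = growth of cultures given vehicle only.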 The note with it: S. cerevisiae sgs1 mgt1 strain, hits give high values. The procedure, abridged:
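Test agents were incubated with a DNA-repair-mutant yeast strain. Growth was then read and compared against vehicle-treated controls.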

Assay [4] in a line: NCI Yeast Anticancer Drug Screen. Data for the cln2 rad14 strain (AID 165).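 Also: 0% = growth equal to vehicle treated cultures.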 The note with it: S. cerevisiae cln2 rad14 strain, hits give high values. The procedure, abridged:
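Each compound was tested on cln2 rad14 yeast. Inhibition of growth was calculated against vehicle-exposed controls.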

Assay [5] can be described thus: NCI Yeast Anticancer Drug Screen. Data for the bub3 strain (AID 167). The note with it: S. cerevisiae bub3 mutant strain, hits give high values. Put shortly: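 Mutant yeast screening strain plus compound; vehicle-treated cultures serve as the 0% inhibition reference.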
Assay [6] is described as follows: NCI Yeast Anticancer Drug Screen. Data for the mlh1 rad18 strain (AID 175). As to conditions: S. cerevisiae mlh1 rad18 strain growth inhibition, hits give high values. The procedure, abridged:
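Vehicle-treated cultures served as the reference for growth inhibition in a yeast strain carrying DNA damage repair alterations exposed to each compound.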

[7] abbreviates: at 5.0 µM (retest, dose inferred, filed as 0.5).
Where [8] appears, read: at 50.0 µM (retest, dose inferred, filed as 5.0).

Compounds without any hit were thinned out: in the full panel of roughly 79,000, 15% have a hit. Unmarked numbers belong to inactive results. Calls of active or inactive are those of the source. Rule as the data show it: active = growth inhibition above about 70%; inactive = the rest.

This note sets out measurements from PubChem BioAssay (NCI).

On to `CN(C)c1ccc(/C=C/c2nccc3ccccc23)cc1`, for which the growth inhibition in assay [1] (setting [7]) was -9%; in assay [1] (setting [8]), 96% (active); in assay [1] (at 50.0 µM), 91% (active); in assay [2] (setting [7]) it was 8%; in assay [2] (setting [8]), 96% (active); in assay [2] (at 50.0 µM), 91.9% (active). Moreover, the growth inhibition in assay [3] (setting [7]) is 3%; in assay [3] (setting [8]), 97% (active); in assay [3] (at 50.0 µM), 94.7% (active); in assay [4] (setting [7]) it was -8%; in assay [4] (setting [8]) it was 96% (active); in assay [4] (at 50.0 µM), 75.5% (active). The growth inhibition was 4% in assay [5] (setting [7]); 97% (active) in assay [5] (setting [8]); 93.7% (active) in assay [5] (at 50.0 µM); 10% in assay [6] (setting [7]); 95% (active) in assay [6] (setting [8]); 91% (active) in assay [6] (at 50.0 µM).

In the case of `CCOc1cc(F)c([N+](=O)[O-])cc1[N+](=O)[O-]`, the growth inhibition in assay [1] (setting [7]) was 92% (active); in assay [1] (setting [8]), 99% (active); in assay [1] (at 50.0 µM), 98.7% (active); in assay [2] (setting [7]), 94% (active); in assay [2] (setting [8]), 100% (active); in assay [2] (at 50.0 µM) it was 54.4%. The growth inhibition in assay [3] (setting [7]) was 96% (active); in assay [3] (setting [8]) it was 99% (active); in assay [3] (at 50.0 µM), 51.5%; in assay [4] (setting [7]), 97% (active); in assay [4] (setting [8]) it was 100% (active); in assay [4] (at 50.0 µM), 98.4% (active). Moreover, the growth inhibition in assay [5] (setting [7]) is 91% (active); in assay [5] (setting [8]) it was 99% (active); in assay [5] (at 50.0 µM) it was 99% (active); in assay [6] (setting [7]), 92% (active); in assay [6] (setting [8]) it was 100% (active); in assay [6] (at 50.0 µM), 98.5% (active).

On to `Oc1ccc2c(c1)CCc1ccccc1-2`, for which the growth inhibition in assay [1] (setting [7]) is 37%; in assay [1] (setting [8]), 98% (active); in assay [1] (at 50.0 µM), 95.6% (active); in assay [2] (setting [7]), 36%; in assay [2] (setting [8]) it was 98% (active); in assay [2] (at 50.0 µM) it was 75.5% (active). Further, the growth inhibition is 11% in assay [3] (setting [7]); 88% (active) in assay [3] (setting [8]); 95.8% (active) in assay [3] (at 50.0 µM); 1% in assay [4] (setting [7]); 98% (active) in assay [4] (setting [8]); 99.2% (active) in assay [4] (at 50.0 µM). Further, the growth inhibition was 83% (active) in assay [5] (setting [7]); 99% (active) in assay [5] (setting [8]); 98.8% (active) in assay [5] (at 50.0 µM); 75% (active) in assay [6] (setting [7]); 98% (active) in assay [6] (setting [8]); 99.5% (active) in assay [6] (at 50.0 µM).

As for `Cc1cccc2c(N)c3ccccc3nc12`, the growth inhibition in assay [1] (setting [7]) is 12%; in assay [1] (setting [8]), 57%; in assay [1] (at 50.0 µM), 87.7% (active); in assay [2] (setting [7]), 3%; in assay [2] (setting [8]) it was 13%; in assay [2] (at 50.0 µM), 43.3%. The growth inhibition was 1% in assay [3] (setting [7]); 7% in assay [3] (setting [8]); 73.7% (active) in assay [3] (at 50.0 µM); 6% in assay [4] (setting [7]); 15% in assay [4] (setting [8]); 45.6% in assay [4] (at 50.0 µM). The growth inhibition is 0% in assay [5] (setting [7]); -9% in assay [5] (setting [8]); 45% in assay [5] (at 50.0 µM); 6% in assay [6] (setting [7]); 24% in assay [6] (setting [8]); 67.8% in assay [6] (at 50.0 µM).

`COC1=CC(=O)c2c(O)c3c(c(O)c2C1=O)CC(C)(O)OC3` (configuration not stated): the growth inhibition in assay [1] (setting [7]) was 87% (active); in assay [1] (setting [8]) it was 92% (active); in assay [1] (at 50.0 µM), 78% (active); in assay [2] (setting [7]), 62%; in assay [2] (setting [8]) it was 87% (active); in assay [2] (at 50.0 µM) it was 68.8%. Also, the growth inhibition was 89% (active) in assay [3] (setting [7]); 92% (active) in assay [3] (setting [8]); 80.2% (active) in assay [3] (at 50.0 µM); 21% in assay [4] (setting [7]); 45% in assay [4] (setting [8]); 47.9% in assay [4] (at 50.0 µM). Besides, the growth inhibition in assay [5] (setting [7]) is 51%; in assay [5] (setting [8]), 73% (active); in assay [5] (at 50.0 µM), 74.6% (active); in assay [6] (setting [7]), 89% (active); in assay [6] (setting [8]), 97% (active); in assay [6] (at 50.0 µM) it was 82.7% (active).

With `CN(C)CC(C)(CN(C)C)C(=O)/C=C/c1c(Cl)cccc1Cl`, the growth inhibition in assay [1] (setting [7]) was 5%; in assay [1] (setting [8]), 84% (active); in assay [1] (at 50.0 µM) it was 85% (active); in assay [2] (setting [7]) it was -2%; in assay [2] (setting [8]) it was 73% (active); in assay [2] (at 50.0 µM) it was 93.7% (active). Besides, the growth inhibition is 1% in assay [3] (setting [7]); 93% (active) in assay [3] (setting [8]); 77.4% (active) in assay [3] (at 50.0 µM); 3% in assay [4] (setting [7]); 56% in assay [4] (setting [8]); 18.9% in assay [4] (at 50.0 µM). The growth inhibition in assay [5] (setting [7]) was 4%; in assay [5] (setting [8]), 87% (active); in assay [5] (at 50.0 µM) it was 81% (active); in assay [6] (setting [7]), 7%; in assay [6] (setting [8]), 93% (active); in assay [6] (at 50.0 µM) it was 91.5% (active).

Turning to `CN(C)c1ccc(C(=C2C=CC(=[N+](C)C)C=C2)c2ccc(N(C)C)cc2)cc1`, the growth inhibition in assay [1] (setting [7]) is 99% (active); in assay [1] (setting [8]), 90% (active); in assay [1] (at 50.0 µM), 94.9% (active); in assay [2] (setting [7]) it was 99% (active); in assay [2] (setting [8]), 95% (active); in assay [2] (at 50.0 µM), 95% (active). In addition, the growth inhibition is 99% (active) in assay [3] (setting [7]); 95% (active) in assay [3] (setting [8]); 94.8% (active) in assay [3] (at 50.0 µM); 99% (active) in assay [4] (setting [7]); 93% (active) in assay [4] (setting [8]); 87.2% (active) in assay [4] (at 50.0 µM). Further, the growth inhibition is 99% (active) in assay [5] (setting [7]); 91% (active) in assay [5] (setting [8]); 94.8% (active) in assay [5] (at 50.0 µM); 99% (active) in assay [6] (setting [7]); 90% (active) in assay [6] (setting [8]); 91.2% (active) in assay [6] (at 50.0 µM).

For the compound `N=C1C=C(N)C(=O)c2ccccc21`, the growth inhibition in assay [1] (setting [7]) was 29%; in assay [1] (setting [8]), 87% (active); in assay [1] (at 50.0 µM), 97.5% (active); in assay [2] (setting [7]), 16%; in assay [2] (setting [8]), 40%; in assay [2] (at 50.0 µM), 65.5%. For the same compound, the growth inhibition in assay [3] (setting [7]) was 25%; in assay [3] (setting [8]) it was 80% (active); in assay [3] (at 50.0 µM), 93.8% (active); in assay [4] (setting [7]), 12%; in assay [4] (setting [8]), 54%; in assay [4] (at 50.0 µM), 75.9% (active). Also, the growth inhibition in assay [5] (setting [7]) was 31%; in assay [5] (setting [8]), 85% (active); in assay [5] (at 50.0 µM) it was 94.3% (active); in assay [6] (setting [7]) it was 20%; in assay [6] (setting [8]) it was 83% (active); in assay [6] (at 50.0 µM), 95% (active).

As for `CCOC(=O)C1(C)CCCC1N` (configuration not stated), the growth inhibition in assay [1] (setting [7]) is -1%; in assay [1] (setting [8]) it was 52%; in assay [1] (at 50.0 µM) it was -37.3%; in assay [2] (setting [7]) it was 2%; in assay [2] (setting [8]), 93% (active); in assay [2] (at 50.0 µM), -35%. Besides, the growth inhibition is -4% in assay [3] (setting [7]); 42% in assay [3] (setting [8]); -17.6% in assay [3] (at 50.0 µM); 21% in assay [4] (setting [7]); 94% (active) in assay [4] (setting [8]); 53.1% in assay [4] (at 50.0 µM). Also, the growth inhibition in assay [5] (setting [7]) is 14%; in assay [5] (setting [8]) it was 98% (active); in assay [5] (at 50.0 µM), -5.45%; in assay [6] (setting [7]), 14%; in assay [6] (setting [8]), 82% (active); in assay [6] (at 50.0 µM) it was 15.7%.
